# Experimental data as given in PubChem BioAssay AID2451 (National Center for Advancing Translational Sciences (NCATS), 2010).
# Out of some 290,000 compounds screened, about 2,100 (0.72%) were called active. Inconclusive results (about 4%) are left out. Only a selection was taken, and actives are over-represented in it overall. Unmarked numbers belong to inactive results. Calls come from the whole dose curve; as a rule, active = well fitted inhibition curve with a large enough effect; inconclusive = small, poorly fitted or top-dose-only effect, or effect the other way; inactive = flat fitted curve, though single readings scatter.
# Biological target: Fructose-bisphosphate aldolase (Giardia intestinalis (strain ATCC 50803 / WB clone C6)) (UniProt A8B2U2)
# Sequence (A8B2U2 whole entry, looked up): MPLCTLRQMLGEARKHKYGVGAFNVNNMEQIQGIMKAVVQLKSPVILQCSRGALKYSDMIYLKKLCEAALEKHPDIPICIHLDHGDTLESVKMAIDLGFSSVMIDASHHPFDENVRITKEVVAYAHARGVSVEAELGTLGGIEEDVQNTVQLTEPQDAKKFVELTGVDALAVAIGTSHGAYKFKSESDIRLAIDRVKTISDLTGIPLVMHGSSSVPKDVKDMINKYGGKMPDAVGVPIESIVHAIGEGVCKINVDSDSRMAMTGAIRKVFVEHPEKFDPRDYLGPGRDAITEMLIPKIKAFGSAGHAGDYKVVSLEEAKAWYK
# Assay: qHTS Assay for Inhibitors of Fructose-1,6-bisphosphate Aldolase from Giardia Lamblia; note: nearly all actives have a fitted effect of over 55% in size
# Settings: purified Giardia FBPA; series mostly up to 59.6 µM; activity, negative = inhibition: at the top concentration
# In short: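 40 nM FBPA preincubated 10 min at RT with compound (up to 57.5 uM final), then substrate plus GAPDH/TPI/NAD/arsenate coupling and diaphorase/resazurin added. Fluorescence read after 20 min at RT, 525/598 nm.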
# % is set by controls: 0 for no effect and ±100 for the full control effect; potency is the fitted concentration of half-maximal effect.
Compound,"activity, negative = inhibition",Potency
COC(=O)C1=CN(c2ccc(F)c(F)c2)C=C(C(=O)OC)C1c1ccc([N+](=O)[O-])cc1,0.105%,
Nc1ccc2nc3c(=O)[nH]c(=S)[nH]c3nc2c1,,3.54 µM (active)
O=C(NCCN1CCN(C(=O)c2cccc([N+](=O)[O-])c2)CC1)C(=O)NCc1ccc(Cl)cc1,6.63%,
Cn1c(CCN2CCCC2)nc2cc(NS(=O)(=O)c3ccccc3)ccc21,-18.8%,
CN1CCCc2cc(C#N)c(=O)[nH]c21,,9.98 µM (active)
CC(=O)N(C1=C(Cl)C(=O)c2ccccc2C1=O)c1ccc(C(=O)O)cc1,,2.24 µM (active)
Cc1ccc(C(=O)O/N=C(\N)c2ccccn2)cc1Cl,16.7%,
COc1c(O)c2c(=O)cc(OC)c3c4c(OC)cc(=O)c5c(O)c(OC)c6c(c(c1C[C@@](C)(O)[C@H]6C(C)=O)c23)c54,-22.3%,
CN1C2C=C(N(C(=O)c3ccc(Cl)cc3)c3ccccc3)CC1CC2 (stereo not given),-4.66%,
CCOC(=O)C1CCN(C(=O)COc2cccc3ccccc23)CC1,-2.04%,
O=C(CCN1C(=O)COc2ccccc21)NCCCN1CCN(c2ccc(F)cc2)CC1,-0.235%,
Cc1cc(C(=O)N/N=C/c2ccc(N3CCOCC3)cc2)c(C)o1,-0.673%,
NS(=O)(=O)c1ccc(N=Nc2c(O)[nH]c3ccc(Br)cc23)cc1,22.7%,
CN(C)CCCn1c(=O)n(Cc2ccccc2)c(=O)c2c3c(sc21)CCCCC3,3.4%,
Cc1nn(C)cc1N1C(=O)c2cccc3c(N)ccc(c23)C1=O,-6.4%,
Cc1cc(C)c(C#N)c(N2CCC(C(N)=O)CC2)n1,4.78%,
CCCCc1cc(=O)oc2c(C)c(OCC(=O)N3CCC(C(N)=O)CC3)ccc12,10.7%,
CCN1C(=O)c2cccc3c(N)ccc1c23,,0.354 µM (active)
COc1ccccc1-c1nnc(NC(=O)c2ccc3ncsc3c2)o1,28.4%,
CN1C(=O)c2cccc3c(N)ccc(c23)C1=O,1.83%,
CCOc1ccc(OCC)c(NC(=O)CCS(=O)(=O)c2ccc(C)cc2)c1,7.51%,
COc1cccc(OC)c1C(=O)Nc1ccc2c(c1)n(C)c(=O)n2C,6.4%,
CCN1CCc2c(C#N)c(NCc3ccccc3)nc(NCCO)c2C1,,5.61 µM (active)
O=C(Nc1ccccc1Cl)Nc1cccc2cccnc12,-7.02%,
COC(=O)c1ccccc1NC(=S)NC(=O)c1ccccc1F,-16.7%,
Cc1nc2ccc(NC(=S)N3CCC(C)CC3)cc2nc1C,,15.8 µM (active)
NC(=O)CC(NC(=O)Cc1ccc(Br)cc1)c1ccc(NC2CC3CCC2C3)c([N+](=O)[O-])c1 (stereo not given),-10.4%,
O=C(CN1C(=O)COc2ccccc21)Nc1ccc(F)cc1,,5.61 µM (active)
O=C(CNC(=O)Cc1ccccc1)N=Nc1c(O)[nH]c2ccc(Br)cc12,-17.6%,
Cn1c(CCCOc2ccc(Cl)cc2Cl)n[nH]c1=S,-0.566%,
